# Test results reported in PubChem BioAssay (NCI).
# Several values for one entry are separate records, joined by “and”; a condition that tells them apart may be missing. Equal values may be shown once. About 83,000 compounds went through this panel and 20% of them were active in at least one assay; those are over-represented in the sample as a whole.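 Method: cells in 96-well plates; compound added at one concentration; 48 h incubation; percent growth measured; values under 10 scored active.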 Activity calls are given as the source filed them.
# Assays:
# Assay in all cases: NCI-60 one-dose screen, 48 h (100 = growth as untreated, 0 = no growth, -100 = all killed)
# Conditions in all cases: 10 µM unless noted
# NCI-H23 lung = test system: NCI-H23 lung
# NCI-H226 lung = test system: NCI-H226 lung
# NCI-H322M lung = test system: NCI-H322M lung
# HOP-62 NSCLC = test system: HOP-62 NSCLC
# NCI-H460 lung = test system: NCI-H460 lung
# HOP-92 NSCLC = test system: HOP-92 NSCLC
# NCI-H522 lung = test system: NCI-H522 lung
# A549/ATCC NSCLC = test system: A549/ATCC NSCLC
# 786-0 renal = test system: 786-0 renal
# COLO 205 colon = test system: COLO 205 colon
SMILES,growth (NCI-H23 lung),growth (NCI-H226 lung),growth (NCI-H322M lung),growth (HOP-62 NSCLC),growth (NCI-H460 lung),growth (HOP-92 NSCLC),growth (NCI-H522 lung),growth (A549/ATCC NSCLC),growth (786-0 renal),growth (COLO 205 colon)
Cc1nn(-c2ccccc2)nc1C(=O)Nc1ccccc1C(=O)NCC1CC1,102% (inactive) and 77.6% (inactive),98.1% (inactive) and 45.7% (inactive),111% (inactive) and 76.7% (inactive),96.7% (inactive) and 46.1% (inactive),94.3% (inactive) and 26.8% (inactive),75.8% (inactive),91.9% (inactive),67.8% (inactive) and 38.7% (inactive),110% (inactive) and 35.1% (inactive),95.3% (inactive) and 52.8% (inactive)
CNC(=O)c1cccc(-c2ccc3c(N4CCOC[C@@H]4C)nc(N4CCOC[C@@H]4C)nc3n2)c1,18.3% (inactive) and 10.2% (inactive),-11.5% (active) and -2.84% (active),6.83% (active) and -14.6% (active),-3.27% (active) and -14.6% (active),11.4% (inactive) and 9.46% (active),-25.3% (active) and -21.5% (active),10.4% (inactive) and -11.1% (active),4.83% (active) and -7.57% (active),0.967% (active) and -5.74% (active),4.53% (active) and -11.4% (active)
CCOc1ccc2nc3cc(N)ccc3c(N)c2c1,46.3% (inactive) and 40.5% (inactive),20.2% (inactive) and 44.6% (inactive),36.7% (inactive) and 28.8% (inactive),23% (inactive) and 26.8% (inactive),29.3% (inactive) and 61.9% (inactive),58.3% (inactive),0.893% (active) and 10.4% (inactive),77.6% (inactive) and 77.2% (inactive),24.2% (inactive) and 13.8% (inactive),71.1% (inactive) and 75.9% (inactive)
COC(=O)[C@H]1CCCN1C(=O)C1CCCN1C(=O)[C@@H](Cc1ccccc1)NC(=S)Nc1cc(C(F)(F)F)cc(C(F)(F)F)c1 (stereo not given in full),108% (inactive) and 96.5% (inactive),105% (inactive) and 87.6% (inactive),142% (inactive) and 88.4% (inactive),105% (inactive) and 97.9% (inactive),102% (inactive) and 94.5% (inactive),111% (inactive) and 84.9% (inactive),98.6% (inactive) and 78.1% (inactive),97.2% (inactive) and 71.4% (inactive),105% (inactive) and 99.2% (inactive),121% (inactive) and 91.4% (inactive)
CC(C)(C)c1ccc(O)c(CNC2CCCCC2)c1,96.6% (inactive) and 90.8% (inactive),96.5% (inactive) and 81.2% (inactive),97.6% (inactive) and 100% (inactive),119% (inactive) and 88.9% (inactive),103% (inactive) and 93.6% (inactive),72.4% (inactive) and 84.3% (inactive),102% (inactive) and 84.8% (inactive),99.2% (inactive) and 84.7% (inactive),96.1% (inactive) and 80.4% (inactive),9.74% (active) and 107% (inactive)
CN(C)c1ccc2nc3ccc(=[N+](C)C)cc-3sc2c1,12.5% (inactive) and 8.52% (active) and 28% (inactive),52.2% (inactive) and 66.6% (inactive) and 68.8% (inactive),24.8% (inactive) and 11.7% (inactive) and 30.7% (inactive),58.7% (inactive) and 24.6% (inactive) and 46.6% (inactive),17.1% (inactive) and 13.5% (inactive) and 32.9% (inactive),63.3% (inactive) and 43.9% (inactive) and 76.6% (inactive),6.69% (active) and 34.6% (inactive) and 37.6% (inactive),3.7% (active) and 3.9% (active) and 14.7% (inactive),40.9% (inactive) and 45.6% (inactive) and 54.6% (inactive),11.2% (inactive) and -3.25% (active) and -16.6% (active)
N/C(=N\N=C\c1ccc2c(c1)OCO2)N/N=C\c1ccc2c(c1)OCO2,109% (inactive) and 89% (inactive),106% (inactive) and 108% (inactive),108% (inactive) and 101% (inactive),115% (inactive) and 101% (inactive),104% (inactive) and 69.4% (inactive),99.8% (inactive),119% (inactive) and 108% (inactive),107% (inactive) and 108% (inactive),103% (inactive) and 88.6% (inactive),108% (inactive) and 94.5% (inactive)
Cc1cccc(/C=C\C(=O)c2ccccc2)c1,93.5% (inactive) and 101% (inactive),111% (inactive) and 95.5% (inactive),97% (inactive) and 93.7% (inactive),98.5% (inactive) and 111% (inactive),109% (inactive) and 100% (inactive),81.3% (inactive),95.3% (inactive),87.7% (inactive) and 92.8% (inactive),79.7% (inactive),112% (inactive) and 114% (inactive)
CCN(CC)CCOc1ccc(/C=N/Nc2nc3c([nH]2)c(=O)n(C)c(=O)n3C)cc1,89.8% (inactive) and 103% (inactive),102% (inactive) and 101% (inactive),109% (inactive) and 94.1% (inactive),103% (inactive) and 108% (inactive),109% (inactive) and 105% (inactive),94.6% (inactive),84.8% (inactive) and 93.3% (inactive),104% (inactive) and 110% (inactive),91.7% (inactive) and 107% (inactive),112% (inactive) and 111% (inactive)
CCN(CC)CCNc1cc(-c2cccc(OC(F)(F)F)c2)nc2ccc(N3CCCC3)cc12,65.9% (inactive) and -7.71% (active) and 34.2% (inactive),74.3% (inactive) and 47.8% (inactive) and 63.7% (inactive),29.2% (inactive) and 18.9% (inactive) and 58.3% (inactive),51.6% (inactive) and 3.4% (active) and 34.8% (inactive),27.2% (inactive) and 0.777% (active) and 11.8% (inactive),-83.3% (active) and -7.78% (active) and 20.8% (inactive),60.8% (inactive) and -30.5% (active) and 23% (inactive),55% (inactive) and 3.66% (active) and 29.9% (inactive),-59.9% (active) and 1.27% (active) and 21.2% (inactive),32.5% (inactive) and -76.5% (active) and -46.9% (active)
N#C/C(=C1C=C/C(=N/O)C(Br)=C/1)c1ccccc1,78.3% (inactive),32% (inactive),42.4% (inactive),16.3% (inactive),8.25% (active),-6.62% (active),-43.3% (active),27.6% (inactive),20% (inactive),83.2% (inactive)
O=C(/C=C/c1ccccn1)c1ccccc1O,73.9% (inactive) and 81.3% (inactive),93.2% (inactive) and 97.3% (inactive),100% (inactive) and 113% (inactive),79.5% (inactive) and 72.2% (inactive),65.2% (inactive) and 101% (inactive),75.5% (inactive) and 34.2% (inactive),67.8% (inactive) and 28.4% (inactive),55.3% (inactive) and 79.7% (inactive),90.6% (inactive) and 91.4% (inactive),63.6% (inactive) and 65.4% (inactive)
O=[N+]([O-])c1ccc(Oc2ccccc2)cc1,95.7% (inactive) and 105% (inactive),103% (inactive),104% (inactive) and 111% (inactive),106% (inactive) and 95.9% (inactive),103% (inactive) and 102% (inactive),48.8% (inactive) and 77.1% (inactive),108% (inactive) and 103% (inactive),104% (inactive) and 89.5% (inactive),103% (inactive) and 106% (inactive),109% (inactive) and 110% (inactive)
